# How the values were obtained:
# Experiment in all cases: PBM binding z-score (relative to random genomic background probes); higher = stronger binding; sequences stand for … in GC…GCGATTGACAGCGTAGAATGAAGG
# [1] = system: RARb homodimer (NR concentration 270 nM)
# Method in brief: (§1)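 Binding z-scores take random background probes as their reference. They come from custom Agilent 4×180K protein-binding microarrays incubated 1 h with ligand-free nuclear receptor dimers, with antibodies against each partner (one per run) detecting binding. Scanned fluorescence was regression-normalized.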
# [2] = system: RARg:RXRa (NR concentration 270 nM, RXRa partner concentration 90 nM)
# Method in brief: as §1
# [3] = system: RARg homodimer (NR concentration 270 nM)
# Method in brief: as §1
# [4] = system: RXRa DBDmut IVT, anti-RXR (DBD mutation: RXRa K156A/R161A, NR concentration 90 nM)
# Method in brief: as §1
# [5] = system: RXRa homodimer (NR concentration 180 nM)
# Method in brief: as §1
# [6] = system: THRa:RXRa (NR concentration 90 nM, RXRa partner concentration 90 nM)
# Method in brief: as §1
# [7] = system: THRa homodimer (NR concentration 90 nM)
# Method in brief: as §1
# [8] = system: VDR homodimer (NR concentration 270 nM)
# Method in brief: as §1
Sequence,PBM binding z-score [1],PBM binding z-score [2],PBM binding z-score [3],PBM binding z-score [4],PBM binding z-score [5],PBM binding z-score [6],PBM binding z-score [7],PBM binding z-score [8]
GCGACTGGGGCAAAGCAGGTGACCATAAGGTTGG,0.982,0.256,0.536,-0.884,0.188,2.88,-0.094,-0.886
GGAACGAGGGCATTCGAGTTGATAACATGGCGAT,0.66,1.41,1.74,3.17,1.08,3.37,-0.138,3.48
CAAACTAGGTCACAGAGTTCAAAGTCCGTGCGTA,4.74,6.06,6.71,4.25,5.69,4.03,1.96,9.52
CGAACTCGGTCATTGACAGGACAGTGAATAGTAA,1.42,2.12,2.49,0.678,0.736,0.661,-0.331,0.676
ATATGTAGGTTATCGGGTCAATCAGTTTGCGCAT,3.02,3.59,2.68,1.45,3.75,3.3,2.53,2.85
CGTCCAAGGTCAGAGAGTTCAGTGAATGCCGAGT,4.39,5.25,6.4,3.78,4.59,3.62,2,7.94
AGACTGAGGTTATACGTAGATCAGGGAAGAAAGT,0.864,1.64,1.03,1.44,2.09,2.01,0.684,0.49
AGGACGAGGGCACGCTGAGTTGATAGCAGAGTAG,1.36,1.76,2.67,2.23,1.51,1.88,0.162,1.51
ATCTCTAGGTAACAAGTTCAGTGAAAGAGAGGAC,1.78,1.52,1.61,1.06,0.955,1.68,0.986,3.36
GATACAGTGTCAAGGCCAGAGTACGCGTATTGAT,1.04,0.527,1.03,0.061,0.517,0.471,-0.196,0.431
AATACAGGATCATCGTAGGCCAGAGTACGCACAG,0.484,0.381,0.569,0.155,0.54,1.59,-0.259,0.692
ATCTCTAAGTAACCAAGTTCAGTGAATGCCGAAC,1.43,0.516,0.56,1.2,0.443,0.648,0.45,2.61
TGAATGAGGTTAAAGATCAGAGAACGTGGCGTCG,0.55,2.23,1.36,1.15,3.86,2.28,0.132,0.373
AGAATGATGTTACCAAAGATCAGGGAAACGCTTG,-0.737,0.0194,0.432,-0.312,0.387,-0.115,-0.58,-0.437
CTACCAAGGTGAACGAGGTCGTTGATTACTATTC,2.24,2.13,1.32,1.85,2.26,3.36,2.17,3.61
AGTATGAGGTTATACGTAGATCAGGGAAGAAAGT,0.828,1.81,1.26,1.67,2.18,2.4,0.869,0.823
ATCTCTAGGTAACCAAGTTCAGTGACTGCCGAAC,1.39,0.744,0.871,1.24,0.577,1.46,1.03,2.9
CAGCCTAAGTCAGGGCCAGTATAGGAGGAACGTT,0.00988,-0.148,-0.0459,-0.572,-0.223,-0.328,-0.317,-0.363
CCTAGTTGGTCAGGAGGTCACTCACCGGATATGA,3.92,4.48,3.73,0.697,3.58,3.17,2.09,2.45
TCGAGTAGGTTACCAATGTGGCATTCAGCTTTCT,-0.0137,0.035,0.256,0.471,0.375,0.00485,-0.499,-0.622
TCGAGTAGGTTAGTCGGGGCATTTAGCCAACATA,0.426,0.175,-0.0384,0.477,0.261,1.12,-0.042,0.418
CCTACTGGGCCATTCAGAGGTCGTTGATCATATG,1.58,1.55,0.872,0.268,1.05,1.28,0.339,2.12
CCTTACGGGTCATTCCAGGTTATAGCATCGGAGT,3.03,4.52,4.25,2.86,5.2,5.12,0.692,2.59
CCTTACGGGTCACTGACAAGTTATAGCATTTGGA,2.62,4.86,4.71,1.85,5.12,2.29,0.165,0.93
GCTAGTTGGTCAGTAAAAGGTCACACAACGGTCG,5.29,5.75,5.52,0.797,5.56,3.76,1.74,1.75
CCGACTAGGGCAGAAAGGTTACCATACCATCCGG,2.4,1.99,1.91,-0.271,1.92,1.21,-0.493,-0.0974
CGAACGAGGGCATGAGTTGATAGTAAATGCCGAT,0.956,1.48,1.7,2.41,1.09,1.33,-0.0333,1.98
TCTGCTAGGTCAACGATGGTCAGCAAATCTGCTA,3.35,3.94,5.26,0.984,2.45,3.17,0.756,-0.402
TAGCCTAGGTCAGATCGGGCCAATATACGCTATA,2.28,2.9,3.4,-0.355,1.51,4.32,0.165,-0.261

# Source: the supplement of paper PMC6555819
